# Calls of active or inactive are those of the source.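 How the source made its calls, unless noted: active means fluorescence slope after compound addition differing from the mean of all screened samples at 99.7% confidence, in either direction; inactive means the rest.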
# Experiments:
# [1] = inhibitors of TNFa-induced NFkB p65 translocation, primary screen, imaging, HUVEC, MLSMR starter and 10KST1 sets (AID 438;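 active means inhibition above 20% together with a positive visual image hit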;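 further: compound added about 3h40 before a 20 min TNFalpha stimulation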;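 on inhibition: signal is the nuclear over cytoplasmic p65 intensity ratio per well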); settings: HUVEC TNFa-induced p65 nuclear translocation; cell count: measured here: nuclei count (cytotoxicity indicator), at 2.08 µM; inhibition: at 2 µM, stronger effect = higher value, 0% TNFa-plus-vehicle, 100% no-TNFa wells
# [2] = inhibitors of mutant huntingtin aggregation, primary screen, imaging, exon1htt(103Q)mCFP cells, high-content imaging (AID 483;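 active means visual image review flags a hit and inhibition of aggregation exceeds 20%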;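 further: compound exposure lasted 3 days before fixation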;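 on nuclei count: percent of the per-plate median nuclei count of sample wells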); settings: exon1htt(103Q)mCFP cell line, aggregate imaging, at 2 µM; inhibition of aggregation: stronger effect = higher value; nuclei count: measured here: cell count, toxicity
# [3] = inhibitors of E-selectin induction by TNFa, primary screen, imaging, HUVEC, immunofluorescence, MLSMR starter and 10KST1 sets (AID 487;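 active means visually confirmed hit in the image check and inhibition above 20%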;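 on inhibition: signal is fraction of cell area covered by stained E-selectin grains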;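 on nuclei count: 100% = median nuclei count of all wells on the same plate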); settings: HUVEC TNFalpha-induced E-selectin immunofluorescence imaging, at 2 µM; inhibition: stronger effect = higher value; nuclei count: measured here: cell number, toxicity
# [4] = biological target: Voltage-gated potassium channel subunit beta-2 (Rattus norvegicus) (UniProt P62483); assay: KvBeta enzyme negative modulators, primary screen, biochemical, NADPH fluorescence (AID 622;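 active means fluorescence slope higher than the sample average by over 3 SD, cut at about -0.22 in these data, passing the limit was not always enough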;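 further: slope of raw intensity against log time taken from 70 to 1610 s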); settings: recombinant KvBeta, 4-cyanobenzaldehyde reduction, at 10 µM, stronger effect = higher value
# Chain of Voltage-gated potassium channel subunit beta-2 (Rattus norvegicus) (P62483 whole entry, looked up): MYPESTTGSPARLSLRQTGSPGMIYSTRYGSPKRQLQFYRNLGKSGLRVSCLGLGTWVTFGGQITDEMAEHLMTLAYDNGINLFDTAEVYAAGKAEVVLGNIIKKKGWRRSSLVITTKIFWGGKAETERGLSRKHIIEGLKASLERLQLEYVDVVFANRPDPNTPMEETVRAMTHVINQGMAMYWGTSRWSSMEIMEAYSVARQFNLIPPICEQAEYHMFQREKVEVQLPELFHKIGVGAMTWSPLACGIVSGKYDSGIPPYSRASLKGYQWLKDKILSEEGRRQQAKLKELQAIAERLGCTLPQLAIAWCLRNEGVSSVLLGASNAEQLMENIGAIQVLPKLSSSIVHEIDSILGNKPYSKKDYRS
# [5] = biological target: Voltage-gated potassium channel subunit beta-2 (Rattus norvegicus) (UniProt P62483); assay: KvBeta positive modulators, primary screen, biochemical, NADPH fluorescence (AID 623;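 active means NADPH fluorescence slope more negative than the mean of all samples by about 3 SD, 99.7% confidence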;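 further: fluorescence intensity change per second fitted from 20 to 320 s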); settings: Recombinant KvBeta, NADPH fluorescence decrease slope, 10 min; at 10 µM; stronger effect = lower value
# [6] = biological target: Alpha-2C adrenergic receptor (Homo sapiens) (UniProt P18825); assay: modulators of alpha2C/GIRK thallium flux, primary screen, cell-based, HEK293 alpha2C/GIRK1/2 (AID 624); settings: thallium flux BTC fluorescence, at 10 µM, actives lie on both sides;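 further: slope of fluorescence ratio to pre-addition baseline per second over 15 to 24 s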
# Chain of Alpha-2C adrenergic receptor (Homo sapiens) (P18825 whole entry, looked up): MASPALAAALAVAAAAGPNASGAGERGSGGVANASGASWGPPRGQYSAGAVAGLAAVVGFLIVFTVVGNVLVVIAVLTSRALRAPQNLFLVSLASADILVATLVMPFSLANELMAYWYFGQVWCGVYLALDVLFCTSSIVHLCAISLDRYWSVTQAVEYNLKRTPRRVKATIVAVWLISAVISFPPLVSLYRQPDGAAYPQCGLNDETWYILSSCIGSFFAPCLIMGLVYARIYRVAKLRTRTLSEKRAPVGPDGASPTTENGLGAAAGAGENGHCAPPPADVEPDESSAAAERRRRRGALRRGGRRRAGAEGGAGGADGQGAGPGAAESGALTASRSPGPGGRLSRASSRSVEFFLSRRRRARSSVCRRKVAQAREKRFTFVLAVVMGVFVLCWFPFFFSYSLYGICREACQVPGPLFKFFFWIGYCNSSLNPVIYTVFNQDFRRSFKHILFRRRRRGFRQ
# [7] = inhibitors of Sendai virus-induced IRF3 signaling, primary screen, TLR/RLR signaling modifier project, cell-based, Sendai virus stimulus, luciferase, 10K MLSCN set (AID 602276;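 active means inhibition at or above 50% at 10 µM; inactive means inhibition below 50%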;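 further: firefly luciferase from ISG56 promoter only with Renilla not read in this screen; 0% = Sendai virus plus DMSO and 100% = medium plus DMSO without virus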); settings: HEK293 RL24 IRF3 luciferase reporter, at 10 µM, stronger effect = higher value
# [8] = inhibitors of poly I:C-induced TLR3 signaling, primary screen, cell-based, poly I:C stimulus, luciferase, 10K MLSCN set (AID 602277;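 active means inhibition of the reporter signal at or above 50%; inactive means inhibition below 50%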); settings: HEK293-TLR3 RL24 IRF3 luciferase reporter, at 10 µM, stronger effect = higher value
SMILES,cell count [1],inhibition [1],inhibition of aggregation [2],nuclei count [2] [%],inhibition [3],nuclei count [3] [%],fluorescence slope [4],NADPH fluorescence slope [5],slope [6],inhibition [7],inhibition [8]
COc1ccc(S(=O)(=O)N2CCN(c3ccc(C)cc3C)CC2)cc1OC,772,-0.6% (inactive),-17.1% (inactive),114,-19.1% (inactive),123,-0.544 (inactive),-3.9e-05 (inactive),0.0076 (inactive),4.37% (inactive),13.8% (inactive)
CCC1CCCCN1C(=O)CSc1nnc(-c2ccco2)o1 (centres undefined),368,4.2% (inactive),-17.6% (inactive),100,-80.6% (inactive),104,-0.487 (inactive),-7.3e-05 (inactive),0.00444 (inactive),-35.7% (inactive),-88.3% (inactive)
CCOc1cccc(C(=O)N2CCCCC2c2cccnc2)c1 (centres undefined),269,-0.4% (inactive),-24.6% (inactive),95.1,-148% (inactive),101,-0.526 (inactive),-4.2e-05 (inactive),0.00421 (inactive),9.72% (inactive),19.7% (inactive)
CCOc1ccc(NC(=O)C2CC(=O)N(CC)C(=Nc3ccc4c(c3)OCO4)S2)cc1 (centres undefined),356,-6.2% (inactive),12.9% (inactive),81.1,-125% (inactive),113,-0.358 (inactive),-6.3e-05 (inactive),0.00411 (inactive),-1.73% (inactive),1.26% (inactive)
COC(=O)c1ccc(-n2nnnc2SCc2nn[nH]n2)cc1,543,-7.8% (inactive),-11.5% (inactive),99.6,-29% (inactive),130,-0.35 (inactive),1.4e-05 (inactive),0.00668 (inactive),-8.25% (inactive),-3.28% (inactive)
CSCCC(NC(=O)c1ccco1)C(=O)O (centres undefined),411,4.4% (inactive),-0.5% (inactive),105,-358% (inactive),143,-0.534 (inactive),-4e-05 (inactive),0.00451 (inactive),-9.48% (inactive),-11.3% (inactive)
OC1(c2cccc(C(F)(F)F)c2)CCN(c2ccc(-c3ccccc3)nn2)CC1,853,4.3% (inactive),-13.4% (inactive),96.8,-25.2% (inactive),106,-0.456 (inactive),-4.5e-05 (inactive),0.00688 (inactive),-40.7% (inactive),-99% (inactive)
O=C1CC(C2CCCO2)C(=O)N1Cc1ccccc1 (centres undefined),418,-5.4% (inactive),19% (inactive),101,-1.7% (inactive),125,-0.489 (inactive),-3.7e-05 (inactive),0.00667 (inactive),-6.03% (inactive),10.9% (inactive)
COC(=O)c1ccc(NC2(C#N)C(=O)Nc3ccccc32)cc1 (centres undefined),246,7.6% (inactive),15% (inactive),95.5,-208% (inactive),116,-0.408 (inactive),-1.9e-05 (inactive),0.00466 (inactive),19% (inactive),8.66% (inactive)
COc1ccc(NC(=O)C(C)NS(=O)(=O)c2ccccc2)cc1Cl (centres undefined),315,-15.9% (inactive),2.6% (inactive),116,-51.4% (inactive),65,-0.369 (inactive),7.6e-06 (inactive),0.00596 (inactive),8.06% (inactive),17.6% (inactive)
CC1=CCC(C(C)(C)NC(=O)c2ccccc2)C/C1=N\O (centres undefined),313,2% (inactive),-4.5% (inactive),89.1,-6.2% (inactive),120,-0.624 (inactive),-1.5e-05 (inactive),0.00574 (inactive),17.1% (inactive),20.6% (inactive)
CC(C)Cn1c(N)c(C(=O)COC(=O)c2ccc3c(c2)OCCO3)c(=O)n(C)c1=O,365,-4.4% (inactive),-5.7% (inactive),75.7,-5.7% (inactive),106,-0.575 (inactive),-6.3e-05 (inactive),0.0066 (inactive),-14.6% (inactive),-49.5% (inactive)
O=C(Nc1ccccc1C(F)(F)F)c1cc(S(=O)(=O)N2CCOCC2)ccc1F,415,2.8% (inactive),12.8% (inactive),62.3,-247% (inactive),107,-0.619 (inactive),2.6e-06 (inactive),0.00704 (inactive),8.22% (inactive),21.8% (inactive)
Cc1cc(C)cc(-n2nnc(C(=O)NCc3ccc4c(c3)OCO4)c2N)c1,571,7.5% (inactive),-33.1% (inactive),108,-17.7% (inactive),108,-0.572 (inactive),2.9e-05 (inactive),0.00545 (inactive),7.67% (inactive),22.1% (inactive)
